Data from PubChem BioAssay.
The source made the active and inactive calls. Unless noted, the rule behind the calls is not given here.

Legend:
[1] = compounds binding Alexa647 anti-His antibody – biochemical, small-molecule microarray, 635 nm fluorescence, artefact control for SMM control protein annotation, primary screen (AID 1128); conditions: higher = more signal;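 note: score merges feature fluorescence with signal-to-noise for each printed compound spot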
[2] = system: Human papillomavirus type 1a E7 protein (residues 1-88); assay: HPV1a E7 small-molecule binders, primary screen, biochemical, small-molecule microarray, residues 1-88, 635 nm (AID 1129); conditions: small-molecule microarray binding, fluorescence 635 nm; higher = more signal
[3] = molecular target: Focal adhesion kinase 1 (Homo sapiens) (UniProt Q05397); assay: PTK2 protein binding on printed compound slides – biochemical, small-molecule microarray, 635/667 nm fluorescence, BSA, DTT, primary screen (AID 1130); conditions: 635 nm fluorescence, higher = more signal;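 note: composite of spot emission at 667 nm and signal to noise over triplicate slides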
Focal adhesion kinase 1 (Homo sapiens), sequence (Q05397 whole entry, looked up): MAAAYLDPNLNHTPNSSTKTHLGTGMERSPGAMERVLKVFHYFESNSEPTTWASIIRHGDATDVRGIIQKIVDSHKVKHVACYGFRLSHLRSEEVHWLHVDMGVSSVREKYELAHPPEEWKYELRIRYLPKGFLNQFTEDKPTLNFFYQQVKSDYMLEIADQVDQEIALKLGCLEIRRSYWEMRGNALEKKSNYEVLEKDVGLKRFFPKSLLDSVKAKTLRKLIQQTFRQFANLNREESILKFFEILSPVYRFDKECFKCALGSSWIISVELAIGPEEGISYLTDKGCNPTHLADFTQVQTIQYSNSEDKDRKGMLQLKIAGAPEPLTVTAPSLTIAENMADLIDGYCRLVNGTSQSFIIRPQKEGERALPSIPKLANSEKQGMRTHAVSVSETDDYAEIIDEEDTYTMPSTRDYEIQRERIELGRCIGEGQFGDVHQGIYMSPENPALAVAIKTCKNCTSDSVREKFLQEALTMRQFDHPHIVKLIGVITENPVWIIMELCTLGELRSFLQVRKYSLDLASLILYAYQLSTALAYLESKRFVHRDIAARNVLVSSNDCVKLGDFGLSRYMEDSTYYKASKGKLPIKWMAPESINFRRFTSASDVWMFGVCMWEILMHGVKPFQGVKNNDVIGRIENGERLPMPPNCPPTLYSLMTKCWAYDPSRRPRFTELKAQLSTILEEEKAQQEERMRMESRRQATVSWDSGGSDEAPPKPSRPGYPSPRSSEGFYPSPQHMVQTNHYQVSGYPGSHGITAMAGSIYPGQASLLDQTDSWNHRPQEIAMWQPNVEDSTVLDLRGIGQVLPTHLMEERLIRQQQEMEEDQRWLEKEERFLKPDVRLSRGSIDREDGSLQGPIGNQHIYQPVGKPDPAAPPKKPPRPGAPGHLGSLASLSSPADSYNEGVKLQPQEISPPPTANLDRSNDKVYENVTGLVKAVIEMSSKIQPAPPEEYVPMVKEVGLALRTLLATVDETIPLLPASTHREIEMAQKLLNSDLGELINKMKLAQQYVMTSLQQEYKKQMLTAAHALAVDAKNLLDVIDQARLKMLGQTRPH

[4] = system: Fibrinogen (Alexa647-labelled); assay: Alexa647-fibrinogen binding to printed small molecules – biochemical, small-molecule microarray, 635/667 nm fluorescence, artefact control for SMM control-protein annotation, profiling panel (AID 1131); conditions: fibrinogen-A647 binding fluorescence, higher = more signal;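 note: z-score merges 667 nm fluorescence with per-spot signal-to-noise over triplicate slides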
[5] = molecular target: Follistatin (Homo sapiens) (UniProt P19883); assay: FST protein binding to printed compounds – biochemical, small-molecule microarray, 635/667 nm fluorescence, primary screen (AID 1132); conditions: 635 nm fluorescence, higher = more signal
Follistatin (Homo sapiens), sequence (P19883 whole entry, looked up): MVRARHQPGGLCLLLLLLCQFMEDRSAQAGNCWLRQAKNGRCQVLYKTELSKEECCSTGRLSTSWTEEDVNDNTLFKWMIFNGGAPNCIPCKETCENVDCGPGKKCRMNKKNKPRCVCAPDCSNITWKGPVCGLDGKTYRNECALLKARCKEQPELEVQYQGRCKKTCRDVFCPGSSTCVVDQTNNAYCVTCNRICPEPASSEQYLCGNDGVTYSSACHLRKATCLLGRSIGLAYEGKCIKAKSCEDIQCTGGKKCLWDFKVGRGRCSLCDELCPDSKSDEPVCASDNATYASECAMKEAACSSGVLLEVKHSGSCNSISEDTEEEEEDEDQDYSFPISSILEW

[6] = molecular target: Fibroblast growth factor 2 (Homo sapiens) (UniProt P09038); assay: basic fibroblast growth factor binding to printed compounds – biochemical, small-molecule microarray, 635/667 nm fluorescence, primary screen (AID 1133); conditions: FGF2, fluorescence 635/667, higher = more signal
Fibroblast growth factor 2 (Homo sapiens), sequence (P09038 whole entry, looked up): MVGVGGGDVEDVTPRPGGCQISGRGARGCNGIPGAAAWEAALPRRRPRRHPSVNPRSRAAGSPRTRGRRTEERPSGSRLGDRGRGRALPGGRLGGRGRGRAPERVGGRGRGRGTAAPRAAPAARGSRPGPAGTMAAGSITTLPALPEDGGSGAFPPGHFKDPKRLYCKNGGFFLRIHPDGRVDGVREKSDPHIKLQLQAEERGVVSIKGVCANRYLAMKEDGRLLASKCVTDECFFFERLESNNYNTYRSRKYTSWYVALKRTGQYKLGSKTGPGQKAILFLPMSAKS

[7] = JC-1 mitochondrial potential readout, lung cancer cells – cell-based, A549, JC-1 fluorescence, basal, 24 h, 100 nL, profiling panel (AID 1138); conditions: higher = more signal;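 note: A549 lung adenocarcinoma cells under basal conditions with no added stimulus; test concentration not given here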
Lefty1 = Lefty1 protein binding to printed compounds – biochemical, small-molecule microarray, 635/667 nm fluorescence, primary screen (AID 1139); conditions: fluorescence 635/667, higher = more signal
[8] = system: wheat germ agglutinin (Triticum aestivum), Alexa647-labelled; assay: Alexa647-WGA lectin binding to printed small molecules – biochemical, small-molecule microarray, 635/667 nm fluorescence, artefact control for SMM control-protein annotation, profiling panel (AID 1140); conditions: WGA-A647 binding, 635 nm fluorescence, higher = more signal;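 note: score merges 667 nm feature emission with signal to noise over triplicate slides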
[9] = molecular target: Luciferin 4-monooxygenase (Photinus pyralis) (UniProt P08659); assay: inhibition of purified Photinus pyralis luciferase – biochemical, luminescence, purified enzyme, 2006 set, primary screen (AID 1141); conditions: purified firefly luciferase, SteadyGlo luminescence, 30 min; higher = more signal, called active from +8 up or from −8 down;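 note: cell-free assay with purified firefly luciferase at 100 ng per well in PBS; test concentration not given here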
Luciferin 4-monooxygenase (Photinus pyralis), sequence (P08659 whole entry, looked up): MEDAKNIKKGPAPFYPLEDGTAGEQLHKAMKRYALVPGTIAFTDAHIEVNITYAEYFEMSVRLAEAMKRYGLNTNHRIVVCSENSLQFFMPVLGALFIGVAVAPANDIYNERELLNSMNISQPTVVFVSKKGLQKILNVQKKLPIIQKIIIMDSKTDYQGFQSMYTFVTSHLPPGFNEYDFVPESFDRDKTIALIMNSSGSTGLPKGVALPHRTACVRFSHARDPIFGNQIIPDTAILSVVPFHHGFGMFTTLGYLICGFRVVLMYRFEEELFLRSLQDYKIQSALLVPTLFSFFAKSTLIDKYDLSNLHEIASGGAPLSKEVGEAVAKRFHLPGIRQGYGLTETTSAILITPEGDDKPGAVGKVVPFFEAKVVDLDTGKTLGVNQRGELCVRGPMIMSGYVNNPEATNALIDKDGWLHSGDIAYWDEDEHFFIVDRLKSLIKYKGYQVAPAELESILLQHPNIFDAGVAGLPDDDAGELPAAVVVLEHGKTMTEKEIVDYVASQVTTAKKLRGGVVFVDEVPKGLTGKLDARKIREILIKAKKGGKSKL

[10] = system: Wnt5a (protein binding on small-molecule microarray); assay: small molecules binding Wnt5a protein – biophysical, small-molecule microarray, 635/667 nm fluorescence, primary screen (AID 1142); conditions: 635 nm fluorescence, higher = more signal;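 note: fluorescence read at 667 nm with signal to noise per printed feature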
[11] = ATP-based viability of Huh7 replicon cells – cell-based, CellTiter-Glo luminescence, basal, 48 h, cytotoxicity control for HCV replication inhibitor project, primary screen (AID 1143); conditions: higher = more signal, called active from +8 up or from −8 down;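 note: Huh7 hepatoma cells carrying a hepatitis C replication reporter with no stimulus; test concentration not given here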
[12] = Pseudomonas biofilm growth suppression – PAO1 strain, BacTiter-Glo luminescence, LB-PBS, primary screen (AID 1144); conditions: P. aeruginosa PAO1 biofilm, 12 h, higher = more signal
[13] = basal CRE-LacZ reporter activity in PC12 – cell-based, unstimulated, primary screen (AID 1145); conditions: no forskolin, luminescence, 4.5 h, higher = more signal, called active from +8 up or from −8 down
[14] = forskolin-driven CRE-LacZ activity in PC12 – cell-based, CRE-LacZ reporter, forskolin-stimulated, primary screen (AID 1146); conditions: luminescence, 4.5 h, higher = more signal, called active from +8 up or from −8 down;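 note: PC12 cells with 6xCRE LacZ reporter stimulated by forskolin 10 µM; beta-galactosidase reporter signal reflecting CREB driven transcription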
[15] = molecular target: Streptavidin (Streptomyces avidinii) (UniProt P22629); assay: compounds binding control protein streptavidin – biophysical, small-molecule microarray, 635/667 nm fluorescence, artefact control for SMM compound annotation, primary screen (AID 1147); conditions: higher = more signal;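 note: signal reflects streptavidin binding to arrayed compounds as a control protein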
Streptavidin (Streptomyces avidinii), sequence (P22629 whole entry, looked up): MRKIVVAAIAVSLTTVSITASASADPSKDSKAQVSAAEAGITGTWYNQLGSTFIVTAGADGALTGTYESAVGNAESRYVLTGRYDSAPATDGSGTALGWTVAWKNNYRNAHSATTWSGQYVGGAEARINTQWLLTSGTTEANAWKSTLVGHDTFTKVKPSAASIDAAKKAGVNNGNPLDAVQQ

[16] = probe aInhba binding on compound microarray – biochemical, small-molecule microarray, 635/667 nm fluorescence, primary screen (AID 1148); conditions: higher = more signal;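 note: score merges 667nm spot fluorescence with signal-to-noise for antibody binding to printed compounds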
Torsin-1A (Homo sapiens) [17] = molecular target: Torsin-1A (Homo sapiens) (UniProt O14656); assay: TOR1A wild-type binding on microarray – cell lysate, small-molecule microarray, lysate, 635/667 nm, primary screen (AID 1149); conditions: COS7 hTOR1A-WT lysate, 635 nm fluorescence, higher = more signal
Torsin-1A (Homo sapiens), sequence (O14656 whole entry, looked up): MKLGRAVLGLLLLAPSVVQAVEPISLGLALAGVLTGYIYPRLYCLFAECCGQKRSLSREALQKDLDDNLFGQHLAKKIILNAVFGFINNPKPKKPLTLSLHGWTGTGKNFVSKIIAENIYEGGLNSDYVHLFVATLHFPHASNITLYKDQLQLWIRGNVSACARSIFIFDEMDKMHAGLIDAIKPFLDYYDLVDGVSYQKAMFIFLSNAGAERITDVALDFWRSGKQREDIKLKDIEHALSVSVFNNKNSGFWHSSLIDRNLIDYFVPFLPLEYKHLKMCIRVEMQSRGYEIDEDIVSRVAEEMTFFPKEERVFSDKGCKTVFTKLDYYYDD

Torsin-1A (Homo sapiens) [18] = molecular target: Torsin-1A (Homo sapiens) (UniProt O14656); assay: torsin A mutant lysate binding on microarrays – cell lysate, small-molecule microarray, COS7 lysate, 635/667 nm fluorescence, primary screen (AID 1150); conditions: COS7 hTOR1A mutant lysate, 635 nm fluorescence, higher = more signal;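 note: score pools 667 nm emission and signal to noise measuring lysate protein binding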
[19] = system: Sonic hedgehog protein (Shh); assay: Sonic hedgehog microarray binding compounds – biochemical, small-molecule microarray, 635/667 nm fluorescence, primary screen (AID 1151); conditions: 635 nm fluorescence, higher = more signal;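 note: Shh protein binding to compounds spotted on small-molecule microarray slides; score combines spot fluorescence intensity with signal-to-noise across triplicate slides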

Compound | composite z-score [1] | composite z-score [2] | composite z-score [3] | composite z-score [4] | composite z-score [5] | composite z-score [6] | z-score [7] | composite z-score (Lefty1) | composite z-score [8] | z-score [9] | composite z-score [10] | z-score [11] | z-score [12] | z-score [13] | z-score [14] | composite z-score [15] | composite z-score [16] | composite z-score (Torsin-1A (Homo sapiens) [17]) | composite z-score (Torsin-1A (Homo sapiens) [18]) | composite z-score [19]
COC(=O)[C@@]1(Cc2ccc(OC)cc2)[C@H]2c3cc(C(=O)N4CCCC4)n(Cc4cc(F)cc5c4OCOC5)c3C[C@H]2CN1C(=O)c1ccccc1 | -0.642 | 1.2 | 0.993 | -0.18 | 0.0448 | -0.873 | 0.64 | -0.394 | 0.0908 | 0.0222 (inactive) | 0.605 | -2.5 (inactive) | 0.437 (inactive) | 2.68 (inactive) | 66.7 (active) | 0.699 | 0.423 | 0.442 | 0.996 | -0.673
COCC(=C=CC[C@@H](O)c1ccc(CO)o1)CCO | -0.145 | 0.114 | -0.29 | -0.23 | 1.24 | 0.958 | -0.0212 | 1.24 | 0.43 | -0.877 (inactive) | 0.0507 | -3.6 (inactive) | -1.23 (inactive) | 0.014 (inactive) | -0.845 (inactive) | -0.618 | -0.024 | -0.117 | -0.114 | 2.2
CCOC(=O)C[C@H]1[C@H](OC(=O)c2ccccc2-c2ccccc2)[C@@H](NC(=O)Cc2ccc(OC)cc2)c2cc(OCCCO)ccc2N1C(=O)c1ccccc1 | -0.269 | -0.371 | 0.145 | -0.449 | 0.23 | -0.443 | 0.362 | 0.189 | -0.0397 | 0.474 (inactive) | 0.222 | -0.0369 (inactive) | 0.817 (inactive) | 4.57 (inactive) | 2.83 (inactive) | -0.105 | -0.287 | -0.259 | 0.405 | -0.127
Cc1ccc(S[C@]2(C(=O)NCC(C)C)CC(=O)N(Cc3ccccc3Cl)[C@@H]2c2ccc(CO)cc2)cc1 | 1.8 | -1.41 | -1.09 | -0.804 | -1.5 | -1.21 | 1.37 | -2.17 | 0.208 | -0.79 (inactive) | -0.343 | 0.554 (inactive) | 1.15 (inactive) | 0.118 (inactive) | -0.227 (inactive) | -1.67 | -0.331 | -0.326 | 0.961 | -1.18
COc1cc2c(cc1OC)CN(C(=O)[C@@H]1[C@H]3C(=O)O[C@H](c4ccccc4)[C@H](c4ccccc4)N3[C@H](c3ccccc3OCCO)[C@@]13C(=O)Nc1ccc(C#CCNC(N)=O)cc13)CC2 | 1.62 | 0.923 | 1.33 | 0.933 | 0.741 | 0.748 | -0.864 | 0.768 | 0.856 | -1.64 (inactive) | 0.38 | -2 (inactive) | -0.105 (inactive) | -0.168 (inactive) | -0.0826 (inactive) | 0.684 | 0.32 | 0.593 | 0.812 | 1.38
Cc1ccc([C@H]2C(C(=O)O)=C[C@@H](C)N2S(=O)(=O)c2ccc(C)cc2)cc1 | 1.72 | 1.14 | 1.96 | -1.29 | -0.742 | -1.16 | -0.321 | -1.15 | 1.32 | 0.467 (inactive) | -0.144 | -0.501 (inactive) | 0.759 (inactive) | -0.126 (inactive) | 1.32 (inactive) | 0.642 | -0.0509 | -0.948 | -0.465 | -0.945
CN(C)C(=O)[C@]1(CCC(=O)OC(C)(C)C)N=C(c2ccc(OCCCO)cc2)O[C@@H]1c1ccccc1N=[N+]=[N-] | 0.128 | 1.3 | 0.383 | 0.996 | 1.25 | 0.347 | 0.752 | -0.037 | 1.15 | -7.84 (inactive) | 0.928 | -1.61 (inactive) | 0.878 (inactive) | 0.988 (inactive) | 0.0155 (inactive) | 1.38 | 0.105 | 1.62 | 2.11 | -0.149
Cc1ccc(S[C@]2(C(=O)NC3CC3)CC(=O)N(Cc3ccccc3)[C@@H]2c2ccc(CO)cc2)cc1 | 0.116 | -0.663 | -0.526 | -0.816 | -0.432 | -0.596 | 0.424 | -0.663 | 0.222 | -0.585 (inactive) | -0.144 | 0.103 (inactive) | 0.396 (inactive) | -0.295 (inactive) | 0.473 (inactive) | -0.807 | -0.0762 | -0.559 | -0.906 | -0.863
COCCOC(=O)N1C(=O)[C@@]2(c3cc(C#CCNC(N)=O)ccc31)[C@H](c1ccc(O)cc1)N1[C@H](c3ccccc3)[C@H](c3ccccc3)OC(=O)[C@H]1[C@@H]2C(=O)NC[C@H](O)c1ccccc1 | -0.49 | 0.802 | -0.133 | 0.793 | 1.34 | 1.19 | -1.05 | 1.13 | 0.69 | 0.0103 (inactive) | 0.545 | 0.123 (inactive) | 0.00448 (inactive) | -0.606 (inactive) | -0.197 (inactive) | -0.0027 | 0.415 | 0.76 | 0.353 | 1.75
COc1ccc([Si](C)(C)[C@@H]2[C@@H](CCn3cc([C@H](O)c4ccccc4)nn3)O[C@]3(C(=O)N(Cc4cccc(N5CCOC5=O)c4)c4ccccc43)[C@H]2C)cc1 | -1.11 | -0.576 | -0.753 | -1.23 | -1.68 | -0.977 | 2.14 | -1.31 | -0.452 | -1.5 (inactive) | -0.105 | -1.08 (inactive) | -1.69 (inactive) | 0.134 (inactive) | -1.36 (inactive) | -0.469 | -0.292 | -0.568 | -0.668 | -0.98
